The source of these data is PubChem BioAssay (NCI).

Each structure is given as a SMILES string. About 83,000 compounds went through this panel and 20% of them were active in at least one assay; those are over-represented in the sample as a whole.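 Assay: single dose, 48 h. Readout: percent growth (0 = no net growth; negative = cell death). Active: <10.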 A number with no mark means an inactive call. Calls of active or inactive are those of the source.

The subject of the experiment is HL-60(TB) leukemia. The experiment is described as follows: NCI-60 one-dose screen, 48 h (100 = growth as untreated, 0 = no growth, -100 = all killed). Particulars: 10 µM unless noted.
As for `C=CC[C@]1(O)CC[C@H]2[C@@H]3CCc4cc(O)ccc4[C@H]3CC[C@@]21C`, the growth was 75.1%.

On to `NC(=NC1C2CC3CC(C2)CC1C3)Nc1ccc(I)cc1` (stereo not given), for which the growth was 101%.

In the case of `COc1ccc(-c2nnc(NC(=O)CN3CCN(c4cc5c(cc4F)c(=O)c(C(=O)O)cn5C4CC4)CC3)s2)cc1OC`, the growth was 111%.

As to `CCCCn1c(-c2ccc(C(=O)O/N=C(\N)c3ccc(OC)cc3)cc2)nc(-c2ccccc2)c1-c1ccccc1`, the growth was -62.5% (active).

With `CC1(C)CC2(C)OC2C2(C1)N=NC(=Nc1ccccc1)O2` (stereo not given), the growth was 85.2%.

As to `Cc1ccccc1C1CC(=O)c2ccccc2C1C` (stereo not given), the growth is 98.6%.

For `Nc1c(C(=O)Nc2cccc(Cl)c2)sc2ncc(Br)cc12`, the growth is 108%.

Turning to `COc1ccc2c(c1)C(=O)c1c-2c(OCCCN(C)C)nc2cc(Br)ccc12`, the growth is 98.4%.

Consider `CN(C)C1CCN(C(=O)c2ccc(NC(=O)Nc3ccc(-c4nc(N5CCOCC5)c5cccn5n4)cc3)cc2)CC1`, for which the growth was 4.58% (active).

In the case of `O=C1C(Cl)=C(Nc2ccccc2)C(=O)c2ccccc21`, the growth is -19.5% (active).

With `CC(C)c1cc(C(=O)O)c(O)c(C(C)C)c1.CC(C)c1cc(C(=O)O)c(O)c(C(C)C)c1.[Mn]`, the growth is 94.2%.

Consider `Nc1nc(=S)ss1`, for which the growth was 87.8%.

In the case of `COc1cccc(C2CC(=O)Nc3cc4c(cc32)CCC4)c1OC` (stereo not given), the growth is 10.4%.

As to `CC1=NN(c2ccc(Cl)cc2)CC1(C)N=O` (stereo not given), the growth was 38.5%.

On to `CC1=C(C)C(=O)C(C(C)C2=C(C)C(=O)C(C)=C(C)C2=O)=C(C)C1=O`, for which the growth was 42.5%.

As to `O=C1/C(=C/c2c[nH]c(=O)[nH]c2=O)SC(=S)N1Cc1ccccc1`, the growth is 99.3%.

For the molecule `COc1cc2c(cc1OC)C(=O)OC2`, the growth is 156%.

As to `COc1ccc(-n2nnnc2-c2cn[nH]c2C(F)(F)F)cc1`, the growth was 98.3%.

In the case of `CN1COc2ccc3ccccc3c2C1`, the growth is 93.2%.

On to `Cc1ccc(C(=O)CC(=O)C(F)(F)C(F)(F)C(F)(F)F)s1`, for which the growth was 101%.

As to `Cc1cc(=O)[nH]c(/C(=N/Nc2ccccc2)C(=O)c2ccc(Cl)cc2)n1`, the growth is 50.7%.

For `Cc1ccc(NC(=O)/C=C/c2ccccc2)c(C(N)=O)c1`, the growth was -25.5% (active).

As to `Cc1nn2c(/C=C3/C(=O)Nc4cc(Cl)ccc43)c(-c3ccccc3)nc2s1`, the growth is 32.2%.

On to `CCCCCCNC(=O)Oc1ccc(/C(=C(\C)c2ccc(Cl)cc2)c2ccc(OCCCN(C)C)cc2)cc1`, for which the growth is 62.9%.

On to `CCOC(=O)c1c(-c2cc(OC)c(OC)c(OC)c2)csc1N`, for which the growth was 96.3%.

In the case of `COc1cccc(-c2nc3sccn3c2-c2ccnc(NCCNS(=O)(=O)c3ccccc3)c2)c1`, the growth was -18.1% (active).

Consider `CC1(C)CC[C@]2(C(=O)Nc3ccccn3)CC[C@]3(C)C(=CC[C@@H]4[C@@]5(C)C/C(=C/c6ccncc6)C(=O)C(C)(C)[C@@H]5CC[C@]43C)[C@@H]2C1`, for which the growth is -0.971% (active).

Consider `CCN(CCCNC(=O)Cc1cc(=O)oc2cc(N(C)C)ccc12)CCNc1ccnc2cc(Cl)ccc12`, for which the growth was 76.6%.

For `COc1ccc(/C=C/C(=O)c2cc(OC)c(OC)c(OC)c2)cc1OCC(=O)Nc1nc2ccc(OC(F)(F)F)cc2s1`, the growth is 6.61% (active).

Take `O=C(Nc1cccnc1)c1ccc2ccc3ccc(C(=O)Nc4cccnc4)nc3c2n1`: the growth was 37.1%.

Turning to `CC[C@H](C)[C@H](N)C(=O)O`, the growth is 115%.

On to `Cc1cc2c(c(C)c1Cl)C(=O)/C(=C/c1ccc(O)c(O)c1)O2`, for which the growth is 108%.

Take `CC(=O)CC(c1ccccc1)c1c(C)[nH]c2ccccc12` (stereo not given): the growth is 107%.

For `COP(=O)(OC)c1nnn(-c2cccc([N+](=O)[O-])c2)c1C`, the growth is 99.8%.

For the molecule `O=C(NCc1ccc2c(c1)OCO2)NCC1CCCC(CNC(=O)NCc2ccc3c(c2)OCO3)C1` (stereo not given), the growth is 108%.

Regarding `CCCCCCCCNC(=O)C(C)C`, the growth was 99.7%.

On to `COc1cccc(/C(C)=N/NC(=O)CSc2nc3ccccc3c(=O)n2CCc2ccc(S(N)(=O)=O)cc2)c1`, for which the growth was 58.5%.

Consider `O=C1c2ccccc2C(=O)c2c([N+](=O)[O-])ccc(Cl)c21`, for which the growth is 111%.

On to `O=C1c2ccccc2-c2nnc(-c3ccc(Br)cc3)cc21`, for which the growth is 0.71% (active).

With `CC1=NN(c2cccc(Cl)c2)C(=O)/C1=C\c1cn(CC(O)CN2CCCCC2)c2ccccc12` (stereo not given), the growth is 25.7%.
